Assay results taken from PubChem BioAssay (NCI).
Several values for one entry are separate records, joined by “and”; a condition that tells them apart may be missing. Identical values can stand only once. About 83,000 compounds went through this panel and 20% of them were active in at least one assay; those are over-represented in the sample as a whole.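 A percent growth of 40 corresponds to 60% growth inhibition; 0 means no net growth; -100 means all cells died. Active threshold: below 10.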 Values without a mark were called inactive. Activity calls are given as the source filed them.

Test system: MDA-MB-468 breast
Experiment: NCI-60 one-dose screen, 48 h (100 = growth as untreated, 0 = no growth, -100 = all killed)
Conditions: 10 µM unless noted

Row | Compound | growth
1 | O=C(/C=C/c1cccc(F)c1)c1cccc(OCCCCOc2cccc(C(=O)/C=C/c3cccc(F)c3)c2)c1 | 87.2%
2 | c1ccc2c(-c3nc(N4CCOCC4)c4c5c(sc4n3)CCCCCC5)cccc2c1 | 95.1%
3 | CN(C)c1nc(N)nc(Cn2c(-c3nonc3N)nc3ccccc32)n1 | 23.2%
4 | CCN(CC)CCOc1ccc2c(c1O)C(=O)c1ccccc1C2=O | 80.3%
5 | Nc1ccc(CC[C@H]2CCC/C=C/[C@@H]3C[C@H](O)C[C@H]3[C@H](O)/C=C/C(=O)O2)cc1 | -27.3% (active)
6 | O=C(Cc1csc2nc(-c3ccc(Cl)cc3)cn12)N/N=C/c1ccccc1O | 56.7%
7 | CNC(=O)c1cc(Oc2ccc3nc(NC(=O)Nc4ccc(C(F)(F)F)cc4)sc3c2)ccn1 | 49.9%
8 | CCN1CCN(CCNc2nccc(-c3c(-c4cccc(O)c4)nc4sccn34)n2)S1(=O)=O | 86.7% and 81.1%
9 | CCc1cccc2c3c(sc12)C(c1ccc(OC)cc1)C(C#N)=C(/N=C/c1ccc(Cl)cc1)O3 (stereo not drawn) | -6.83% (active)
10 | CC(=O)N1Cc2ccccc2C(C)Cc2cc(Cl)ccc21 (stereo not drawn) | 113%
11 | CC[C@H](CC[C@@H](C)[C@H]1CC[C@H]2[C@@H]3CC[C@@H]4CC(=O)/C(=C\c5ccncc5)C[C@]4(C)[C@H]3CC[C@]12C)C(C)C | 105%
12 | Oc1ccccc1-c1nc2c3ccccc3c3ccccc3c2o1 | 83%
13 | COc1ccc(-n2ncn(CCCCCCn3cnn(-c4ccc(OC)cc4)c3=O)c2=O)cc1 | 84.8%
14 | O=C(NNc1nc2cc(F)c(F)cc2n2cccc12)c1cccnn1 | -11.1% (active)
15 | COc1ccc(/C=C/c2c(C(=O)/C=C/c3ccc(C(F)(F)F)cc3)c(C)nc3ccccc23)cc1 | -54.5% (active)
16 | Cc1ccc(C(O)C2CC2)cc1 (stereo not drawn) | 103%
17 | C=C(C)[C@@H]1CC[C@]2(C(=O)NCCNCCNCCN)CC[C@]3(C)[C@H](CC[C@@H]4[C@@]5(C)CC[C@H](O)C(C)(C)[C@@H]5CC[C@]43C)[C@@H]12 | -48.6% [100 µM] (active)
18 | CCc1cccc(CC)c1N1C(=O)C=CC1=O | 34.7%
19 | CCCCCc1ccc(S(=O)(=O)Nc2cccc(-c3csc(NC(=O)CNCCN(C)C)n3)c2)cc1 | 82.9%
20 | CN([O-])c1nc(N(C)[O-])nc(N2CCOCC2)n1.CN([O-])c1nc(N(C)[OH2+])nc(N2CCOCC2)n1.[Fe+3] | -52.3% [100 µM] (active)
21 | Cc1ccc(S(=O)(=O)NCN2C(=O)c3ccccc3C2=O)cc1 | 93.6%
22 | CCCCc1n(Cc2ccc3ccccc3c2)cc[n+]1Cc1ccc2ccccc2c1 | -55.2% (active)
23 | C=C(C)[C@@H]1CC[C@]2(C(=O)NCCNCCN)CC[C@]3(C)[C@H](CC[C@@H]4[C@@]5(C)C/C(=C/c6ccncc6)C(=O)C(C)(C)[C@@H]5CC[C@]43C)[C@@H]12 | 80.3%
24 | COc1cc(-c2c3sc(=O)[nH]c3nc3c2c(=O)[nH]n3C(C)C)cc2c1OCO2 | 92.3%
25 | O=S(=O)(NCCNc1cc(-c2cn(-c3ccccc3)nc2-c2ccccc2)ccn1)c1ccc(F)cc1 | 58%

Row | Compound | growth
26 | COc1cc(/C=N/NC(=O)c2cnn3c2NC(c2ccccc2)C3)ccc1OCc1ccccc1 (stereo not drawn) | 1.21% (active)
27 | O=c1oc2c(cnc3ccccc32)cc1-c1cccs1 | 107%
28 | COc1ccc2c(c1)c(CC(=O)NCCOCCOCC(=O)Nc1ccc(OC)c(C(N)=O)c1O)c(C)n2C(=O)c1ccc(Cl)cc1 | 88.6%
29 | Nc1ccc(-c2nnc(SCc3ccc(O)c4ncccc34)n2-c2ccccc2)cc1 | 9.01% (active)
30 | CCOC(=O)C(=Cc1ccc(Br)cc1)C(=O)OCC | -73.3% (active)
31 | CCCCCCCC/C=C\CCCCCCCCOc1cccc(CC(=O)NCC[N+]2(C)CCCC2)c1 | 71.8%
32 | O=C(/C=C/C12c3ccccc3C(c3ccccc31)C1C(=O)NC(=O)C12)c1ccc(Cl)cc1 (stereo not drawn) | -19.5% (active)
33 | N/C(=N\c1nc2ccccc2[nH]1)NC(=O)Cc1cccc2ccccc12 | 79.8%
34 | Cc1ccc(/C=N/NC(=O)CSc2nc3ccccc3c(=O)n2Cc2ccc(S(N)(=O)=O)cc2)cc1 | 81.2%
35 | COc1cc(/C=C\c2cc(/C=C\c3ccc(O)c(OC)c3)n(C(=O)COc3ccccc3)n2)ccc1O | -1.76% (active)
36 | Nc1cc(-c2ccccc2)ccc1O | 93.5%
37 | COc1cc(C)c2sc3ccccc3c(=O)c2c1NCCN(C)C | 49%
38 | O=C(C1CCCCC1)[C@@H]1[C@]2(C(=O)NC3CCCCC32)[C@@H]2CCCN2[C@@]12C(=O)NC1CCC(Cl)CC12 (stereo partly drawn) | -67% [100 µM] (active)
39 | C/C(=C\c1ccc2ccccc2c1)[N+](=O)[O-] | -22.8% (active)
40 | COCCCNc1nc(NC(=O)c2ccc(F)cc2C)cc(-c2cccnc2)n1 | 111%
41 | COc1cc(OC)c(C2SCC(=O)N2Nc2ncnc3ccccc23)cc1OC (stereo not drawn) | 111%
42 | COc1ccc2c(c1)OC(N)=C(C#N)C2c1ccc(F)c(F)c1 (stereo not drawn) | -24.4% (active)
43 | CCCCC(=O)N/N=C/c1cc(I)cc(I)c1O | 69%
44 | CCCC/C(=N\N=C(N)N)c1ccc(F)cc1 | -12.3% (active)
45 | CN1CCN(c2ccc3cc(-c4nc5ccccc5[nH]4)c(=O)oc3c2)CC1 | 68.3%
46 | CCOc1ccc(N(C)c2ccc(/C=C/C3=[N+](C)c4ccccc4C3(C)C)cc2)cc1 | 6.26% (active)
47 | Nc1nc(-c2cnccn2)nn1-c1nc2ccccc2s1 | 102%
48 | N=C(N)c1ccc(-c2ccc(-c3ccc(Cl)c(Cl)c3)s2)cc1 | -61.6% (active)
49 | N#Cc1ccc(NC(=O)c2ccc3cccnc3c2O)cc1 | 1.27% (active)
50 | COc1ccc(C(=O)NC(=O)Nc2ccc3c(c2)NC(=O)/C3=C\c2[nH]c(C)c(C(=O)O)c2C)cc1 | 76.2%

Row | Compound | growth
51 | Cc1ccc(C)c2c1C(=O)OC2=O | 110%
52 | COc1cc(C2C=C(c3ccc(C)cc3)Nc3nc(SC)[nH]c(=O)c32)ccc1Oc1ccnc2cc(Cl)ccc12 (stereo not drawn) | 75.3%
53 | COc1ccc(-c2cc(-c3ccc(Cl)cc3)c(C#N)c(=O)n2CCCCCC(=O)Nc2ccccc2N)cc1 | 53.1%
54 | COc1cccc(-c2nn(-c3ccccc3)cc2-c2ccnc(NCCCNC(=O)Nc3ccc(Cl)c(Cl)c3)c2)c1 | -42.9% (active)
55 | COc1cc(OC)cc(-c2cncn2-c2ccc(-c3nc4cc(OC)cc(OC)c4s3)cc2)c1 | 4% (active)
56 | CN1CCN(c2ccc3c(c2)nc(NNC(=O)c2ccncn2)c2cccn23)CC1 | 19.7%
57 | Cc1cccc(-c2nc(Nc3ccc4ncsc4c3)c3ccccc3n2)n1 | 72.3%
58 | COc1cc(OC)cc(N2C(=O)N(Cc3ccc(C(C)(C)C)cc3)c3ccccc3S2(=O)=O)c1 | 51.8%
59 | COC(=O)Nc1nc2ccc(C(=O)c3ccc(F)cc3)cc2[nH]1 | 25.9%
60 | CC[C@H](C)[C@H](NC(=O)[C@@H](N)CCC(N)=O)C(=O)N[C@@H](Cc1ccc(O)cc1)C(=O)N[C@@H](CCCCN)C(=O)N[C@@H](CCCCN)C(=O)N[C@@H](Cc1ccc(O)cc1)C(=O)N[C@@H](CCCNC(=N)N)C(=O)N[C@H](C(=O)N[C@@H](Cc1c[nH]c2ccccc12)C(=O)N[C@@H](Cc1ccc(O)cc1)C(=O)N[C@@H](CCCNC(=N)N)C(=O)N[C@@H](CCCCN)C(=O)N[C@@H](C)C(=O)N[C@@H](Cc1c[nH]c2ccccc12)C(=O)N[C@@H](CCCCN)C(=O)N[C@H](C(=O)N[C@@H](CC(C)C)C(=O)NCC(=O)N[C@@H](CCCCN)C(=O)N[C@H](C(N)=O)C(C)C)C(C)C)[C@@H](C)O | 44.6%
61 | O=C1c2cccc(NCCN=Cc3cc([N+](=O)[O-])ccc3O)c2C(=O)c2c(NCCN=Cc3cc([N+](=O)[O-])ccc3O)cccc21 | 43.4%
62 | Oc1ccc(Nc2ccccc2)cc1 | 86.4%
63 | C#CCNC(=O)[C@H](CC)[C@H]1CC[C@H](C)[C@H]([C@@H](C)[C@H](O)[C@H](C)C(=O)[C@H](CC)C2O[C@]3(C=CC(=O)[C@]4(CC[C@@](C)([C@H]5CC[C@](O)(CC)[C@H](C)O5)O4)O3)[C@H](C)C[C@@H]2C)O1 (stereo partly drawn) | 9.34% (active)
64 | Ic1cccs1 | 103%
65 | Cc1cc(NC(=O)NC(=O)c2ccccc2N(C)C)ccc1Oc1ncc(Br)cn1 | -2.54% (active)
66 | COc1ccc(CCN2CCC(Nc3nc4ccccc4n3Cc3ccc(F)cc3)CC2)cc1 | -84.1% (active)
67 | N#Cc1c(-c2ccc(Cl)cc2)nc2c(c(-c3ccccc3)nn2-c2ccccc2)c1-c1ccc(O)cc1 | 31.2%
68 | CC(C)[C@H]1COC(=O)N1[C@@H]1C(=O)N([C@@H](CCC(=O)N2CCN(C3CCCC3)CC2)C(=O)N[C@@H]2CCCc3ccccc32)[C@@H]1/C=C/c1cccc(Br)c1 | -21.6% (active)
69 | CS(=O)(=O)c1ccc(-c2nc3cc(Cl)ccc3n2CC(=O)N/N=C/c2ccc(Cl)cc2)cc1 | 96.6%
70 | COc1ncnc2c(-c3ccccc3)cn(COCc3ccccc3)c12 | 42.1%
71 | CN1CCN(C(=O)/C=C/c2ccc([N+](=O)[O-])o2)CC1 | 77.4%
72 | COc1cc(Cc2cc(-c3ccccc3)nn(Cc3ccccc3)c2=O)cc(OC)c1OC | 28.4%
73 | S=c1sc2c(Cl)nc(-c3cccnc3)nc2n1-c1ccccc1 | -34.2% (active)
